In PubChem BioAssay (Tox21):
Records with an inconclusive call do not appear. Active and inactive are the calls of the source. Calls follow the shape of the full dose curve.

How the values were obtained:
[1] = target: Acetylcholinesterase (Homo sapiens) (UniProt P22303); test: Acetylcholinesterase (AChE) small molecule antagonists: colormetric cell-based qHTS assay (AID 1347395); also: nearly all actives have a fitted effect of over 30% in size
Method in brief: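 SH-SY5Y cells, plated overnight at 37 C, were exposed to compounds for 30 min at 37 C and 5% CO2. Acetylthiocholine plus DTNB was then added, and thiocholine from endogenous AChE was quantified colorimetrically after 90 min at 37 C.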

[2] = target: Acetylcholinesterase (Homo sapiens) (UniProt P22303); test: Acetylcholinesterase (AChE) small molecule antagonists: enzyme-based qHTS assay (AID 1347397); settings: Potency: AChE enzyme activity inhibition; outcome: AChE enzyme activity inhibition; also: nearly all actives have a fitted effect of over 55% in size
Method in brief: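 Colorimetric DTNB readout of acetylthiocholine hydrolysis, 10 min at room temperature, after 30 min room-temperature exposure of 50 mU/mL recombinant human enzyme to compound; DMSO vehicle control.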

[3] = target: Acetylcholinesterase (Homo sapiens) (UniProt P22303); test: Acetylcholinesterase (AChE) small molecule antagonists: fluorescence cell-based qHTS assay (AID 1347398); settings: Potency: AChE activity; outcome: AChE activity; also: nearly all actives have a fitted effect of over 50% in size
Method in brief: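 Cellular AChE activity read as thiocholine from acetylthiocholine hydrolysis, detected by Thiolite Green fluorescence at 490/520 nm after 40 min at room temperature. Compounds were pre-incubated 30 min at 37 C on adherent SH-SY5Y cells.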

[4] = target: Acetylcholinesterase (Homo sapiens) (UniProt P22303); test: Acetylcholinesterase (AChE) small molecule antagonists: enzyme-based qHTS assay with human liver microsomes (AID 1347399); settings: Potency: qHTS inhibition; outcome: qHTS inhibition; also: nearly all actives have a fitted effect of over 60% in size
Method in brief: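 Recombinant human AChE (50 mU/mL in the enzyme mix) and human liver microsomes (0.25 mg/mL final) were preincubated with compound and NADPH (0.25 mg/mL final) for 30 min at 37 C. Acetylthiocholine/DTNB was then added; thiocholine was read colorimetrically after 10 min at room temperature.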
% is scaled to controls: 0 for no effect and ±100 for the full control effect.

Sequence of Acetylcholinesterase (Homo sapiens) (P22303 whole entry, looked up): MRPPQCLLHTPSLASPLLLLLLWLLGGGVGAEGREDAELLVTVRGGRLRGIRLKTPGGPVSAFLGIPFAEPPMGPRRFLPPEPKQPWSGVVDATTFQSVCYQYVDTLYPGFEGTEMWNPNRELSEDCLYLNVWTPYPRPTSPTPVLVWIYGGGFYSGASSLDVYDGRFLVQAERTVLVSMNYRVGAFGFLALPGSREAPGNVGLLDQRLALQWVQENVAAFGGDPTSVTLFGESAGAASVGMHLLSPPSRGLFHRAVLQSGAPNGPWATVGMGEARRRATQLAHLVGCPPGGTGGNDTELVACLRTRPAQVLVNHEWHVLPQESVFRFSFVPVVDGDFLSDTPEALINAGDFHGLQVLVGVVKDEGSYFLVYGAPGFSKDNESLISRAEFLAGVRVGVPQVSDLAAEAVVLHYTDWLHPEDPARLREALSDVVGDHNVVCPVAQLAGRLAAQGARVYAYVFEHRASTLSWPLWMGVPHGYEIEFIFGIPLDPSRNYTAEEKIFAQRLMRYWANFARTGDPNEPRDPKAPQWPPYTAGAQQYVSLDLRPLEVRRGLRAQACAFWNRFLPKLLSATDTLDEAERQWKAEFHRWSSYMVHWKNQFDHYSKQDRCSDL

O=C(O)C(=O)O
inactive: Potency [1] | Potency [2] | Potency [3] | Potency [4]

CC(C)OCCO
inactive: Potency [1] | Potency [2] | Potency [3] | Potency [4]

NCCCOCCOCCOCCCN
inactive: Potency [1] | Potency [2] | Potency [3] | Potency [4]

CCOC(=O)C(=O)CCCCCCl
inactive: Potency [1] | Potency [2] | Potency [3] | Potency [4]

CC(C)Cc1ccccc1
inactive: Potency [1] | Potency [2] | Potency [3] | Potency [4]

CN(C)C(=O)NC1(c2ccccc2)CCN(CCC[C@]2(c3ccc(Cl)c(Cl)c3)CCCN(C(=O)c3ccccc3)C2)CC1
inactive: activity, negative = inhibition [1] -4.11% [at 23.6 µM] | activity change, negative = inhibition [2] 0.197% [at 23.6 µM] | activity change, negative = inhibition [3] -16% [at 23.8 µM] | activity change, negative = inhibition [4] 4.25% [at 23.6 µM]

CCO[Si](C)(CCCOCC1CO1)OCC (stereo unspecified)
inactive: Potency [1] | Potency [2] | Potency [3] | Potency [4]

O=[N+]([O-])c1ccc(/C=C/c2ccc([N+](=O)[O-])cc2S(=O)(=O)O)c(S(=O)(=O)O)c1
inactive: Potency [1] | Potency [2] | Potency [3] | Potency [4]

Cc1cccc(C(=O)O)c1[N+](=O)[O-]
inactive: Potency [1] | Potency [2] | Potency [3] | Potency [4]

Cc1cc(=O)n(-c2ccccc2)n1C
inactive: Potency [1] | Potency [2] | Potency [3] | Potency [4]

CC(C)c1cccc(O)c1
inactive: Potency [1] | Potency [2] | Potency [3] | Potency [4]

O=C(OCCCCCCOC(=O)c1ccccc1)c1ccccc1
inactive: Potency [1] | Potency [2] | Potency [3] | Potency [4]

C[Si](O[Si](C)(C)C)O[Si](C)(C)C
inactive: Potency [1] | Potency [2] | Potency [3] | Potency [4]

O=[N+]([O-])c1ccc(Oc2ccc([N+](=O)[O-])cc2)cc1
inactive: Potency [1] | Potency [2] | Potency [3] | Potency [4]

CCCCN(CCCC)CCC(O)c1cc2c(Cl)cc(Cl)cc2c2cc(C(F)(F)F)ccc12 (stereo unspecified)
inactive: Potency [1] | Potency [2] | Potency [3] | Potency [4]

COCCOCCOCCOCCOCCO
inactive: Potency [1] | Potency [2] | Potency [3] | Potency [4]

C=CC(=O)OCCCCCC
inactive: Potency [1] | Potency [2] | Potency [3] | Potency [4]

OCC#CCO
inactive: Potency [1] | Potency [2] | Potency [3] | Potency [4]

O=S(=O)(O)c1cc(O)c(O)c(S(=O)(=O)O)c1
inactive: Potency [1] | Potency [2] | Potency [3] | Potency [4]

CC(=O)CC/C=C(\C)CCC=C(C)C
inactive: Potency [1] | Potency [2] | Potency [3] | Potency [4]

NC(=O)Cc1cccc(C(=O)c2ccccc2)c1N
inactive: Potency [1] | Potency [2] | Potency [3] | Potency [4]

COCC(=O)Nc1c(I)c(C(=O)NCC(O)CO)c(I)c(C(=O)N(C)CC(O)CO)c1I (stereo unspecified)
inactive: Potency [1] | Potency [2] | Potency [3] | Potency [4]

SCCOCCOCCS
inactive: Potency [1] | Potency [2] | Potency [3] | Potency [4]

CC(O)CC(C)(C)O (stereo unspecified)
inactive: Potency [1] | Potency [2] | Potency [3] | Potency [4]

c1ccc(Sc2ccccc2)cc1
inactive: Potency [1] | Potency [2] | Potency [3] | Potency [4]

CC(C)c1ccc(O)c(C(C)C)c1
inactive: Potency [1] | Potency [2] | Potency [3] | Potency [4]

Nc1ccc(S(=O)(=O)Nc2ccccn2)cc1
inactive: Potency [1] | Potency [2] | Potency [3] | Potency [4]

N[C@@H](CCC(=O)Nc1ccc([N+](=O)[O-])cc1)C(=O)O
inactive: Potency [1] | Potency [2] | Potency [3] | Potency [4]

C/C=C\C/C=C/CCCCCCCCOC(C)=O
inactive: Potency [1] | Potency [2] | Potency [3] | Potency [4]

Cl[Si](Cl)(c1ccccc1)c1ccccc1
inactive: Potency [1] | Potency [2] | Potency [3] | Potency [4]

CCCC(CC)c1ccccc1 (stereo unspecified)
inactive: Potency [1] | Potency [2] | Potency [3] | Potency [4]

CN(C)c1cccc(O)c1
inactive: Potency [1] | Potency [2] | Potency [3] | Potency [4]

NC(=O)c1ccccc1Cl
inactive: Potency [1] | Potency [2] | Potency [3] | Potency [4]

CN(C)CCC(c1ccccc1)c1ccccn1 (stereo unspecified)
inactive: Potency [1] | Potency [2] | Potency [3] | Potency [4]

O=C1CCC/C=C\CCCCCCCCCC1
inactive: Potency [1] | Potency [2] | Potency [3] | Potency [4]

c1ccc2nccnc2c1
inactive: Potency [1] | Potency [2] | Potency [3] | Potency [4]

CN1CCN(c2c(F)cc3c(=O)c(C(=O)O)cn(CCF)c3c2F)CC1
inactive: Potency [1] | Potency [2] | Potency [3] | Potency [4]

Cn1c(=O)c2c(ncn2CCO)n(C)c1=O
inactive: Potency [1] | Potency [2] | Potency [3] | Potency [4]

C=C(C)C(=O)OCc1ccccc1
inactive: Potency [1] | Potency [2] | Potency [3] | Potency [4]
